Test results: PubChem BioAssay AID1347142 (National Center for Advancing Translational Sciences (NCATS), 2019)
Inconclusive results are not listed. Calls of active or inactive are those of the source. Calls follow the shape of the dose curve; as a rule, active = well fitted inhibition curve with a large enough effect; inconclusive = small, poorly fitted or top-dose-only effect; inactive = no such curve, though single readings can be large or run the other way.

These compounds were tested against N-terminal Xaa-Pro-Lys N-methyltransferase 1 (Homo sapiens) (UniProt Q9BV86) (assay: qHTS Assay for Inhibitors of N-terminal methyltransferase 1 (NTMT1): ThioGlo3 Assay Confirmatory Screen, Round 1.). Details: NTMT1 SAHH-coupled ThioGlo3 fluorescence, 30 min; series mostly up to 56.8 µM.
Sequence of N-terminal Xaa-Pro-Lys N-methyltransferase 1 (Homo sapiens) (Q9BV86 whole entry, looked up): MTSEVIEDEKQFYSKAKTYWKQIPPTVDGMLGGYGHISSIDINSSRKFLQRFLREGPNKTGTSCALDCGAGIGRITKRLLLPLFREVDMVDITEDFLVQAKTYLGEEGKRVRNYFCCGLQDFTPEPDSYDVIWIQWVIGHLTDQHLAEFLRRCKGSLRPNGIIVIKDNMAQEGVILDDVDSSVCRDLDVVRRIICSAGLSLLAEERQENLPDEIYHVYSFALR
From the text: Assay Submitter (PI): Rong Huang Ph.D, Purdue University, West Lafayette, IN 47907 The N-terminal methytransferase 1 is the first methyltransferase that methylates protein alpha-N-amines and plays an important role in regulating cell mitosis, chromatin interactions and DNA repair. It is observed to be over-expressed in various cancer patient tissues like malignant melanoma and colorectal cancer tissues. Knockdown of NTMT1 in cancer cells causes cell mitotic defects and enhances sensitivity to DNA damaging chemotherapeutics. […] These critical cellular processes in which NTMT1 is implicated, coupled with emerging links to cellular dysfunction, strengthen the inference that NTMT1 is a compelling novel anticancer target. Progress have been made in understanding the molecular properties of NTMT1 and the biological consequences of protein alpha-N-terminal methylation, but there are no specific small molecule probes available for NTMT1 to fully characterize its MTase activity. To address this unmet need, a panel of assay is created and established to enable quantitative high-throughput screening (qHTS) for novel, potent, and selective small molecule NTMT1 inhibitors. Two orthogonal qHTS that use different reagents (ThioGlo vs. MTaseGlo) are developed for primary robotic screening against the NCATS chemical library of more than 400,000 small molecules. Identified inhibitors are reacquired, validated, and further characterized. […] Early Translation Branch (ETB) National Center for Advancing Translational Sciences (NCATS) National Institute of Health (NIH)
Materials: NTMT1 enzyme, substrate SPKRIA, control peptide RCC1-6 is provided by the Huang laboratory. ThioGlo3 Assay: In brief, 125nM NTMT1 enzyme was dispensed into a 1536-well assay plate with Aurora Discovery BioRAPTR Flying Reagent Dispenser (FRD, Beckton-Dickenson). Compounds (at various concentration) or 1uM RCC1-6 (SPKRIA) control were transferred to the assay plate using the Kalypsys 1536-pintool apparatus. After 1 min of room temperature incubation, 1uL of substrate (100uM SAM, 10uM SAHH, 15uM ThioGlo3) was added to the wells bringing the final assay volume to 4uL. Initial (background) fluorescence readout (EX: 340nm, EM: 450nm) was then detected using the PerkinElmer ViewLux microplate imager and a final fluorescence readout was taken after 30 min of room temperature incubation. The data was normalized to the background fluorescence.
Also: nearly all actives have a fitted effect of over 80% in size.
Potency is read from the fitted curve at half-maximal effect.

Q: How did the Potency turn out when `COc1cc2nc(N3CCN(C(C)=O)CC3)nc(NC3CC3)c2cc1OC` was run?
A: 21.5 µM (active)

Q: With `CC(C)=CCNc1ncnc2c1ncn2[C@@H]1O[C@H](CO)[C@@H](O)[C@H]1O` as the compound, how does the Potency read?
A: 13.6 µM (active)

Q: With `COc1cc2nc(NC3CCN(C)CC3)nc(N3CCCN(C)CC3)c2cc1OC` as the compound, how does the Potency read?
A: 24.1 µM (active)

Q: `COc1cc2c(NC3CCN(C(C)C)CC3)nc(N3CCCN(C4CCCCC4)CC3)nc2cc1OCCCN1CCCCC1` was tested. Which Potency did it give?
A: 24.1 µM (active)

Q: With `Nc1ncnc2c1ncn2[C@@H]1O[C@H](C(=O)NC2CC2)[C@@H](O)[C@H]1O` as the compound, how does the Potency read?
A: inactive

Q: Which Potency does the source give for `NC[C@H]1O[C@@H](n2cnc3c(N)ncnc32)[C@H](O)[C@@H]1O` here?
A: inactive

Q: Which Potency does the source give for `CNC(=O)c1cnn(-c2nc(N)c3ncn([C@@H]4O[C@H](CO)[C@@H](O)[C@H]4O)c3n2)c1` here?
A: inactive

Q: Which Potency does the source give for `C=C1OC(CO)(n2cnc3c(N)ncnc32)C(O)C1O` (stereo not given) here?
A: inactive

Q: How did the Potency turn out when `COc1cc2c(NC3CCN(C(C)C)CC3)nc(N3CCCCCC3)nc2cc1OCCCN1CCCC1` was run?
A: 21.5 µM (active)

Q: `COc1cc2nc(N3CCCN(C)CC3)nc(N(C)C)c2cc1OC` was tested. Which Potency did it give?
A: inactive

Q: How did the Potency turn out when `CCNC(=O)[C@H]1O[C@H](n2cnc3c(N)nc(NCCc4ccc(CCC(=O)O)cc4)nc32)[C@@H](O)[C@@H]1O` was run?
A: inactive

Q: For `Nc1ncnc2c1ncn2[C@@H]1O[C@H](COP(=O)(O)OP(=O)(O)OP(=O)(O)O)[C@@H](O)[C@H]1O`, which Potency is on record?
A: inactive

Q: `N#Cc1ccc(COC[C@H]2O[C@@H](n3c(NCc4ccc(Cl)c(Cl)c4)nc4c(N)ncnc43)[C@@H](O)[C@@H]2O)cc1` was tested. Which Potency did it give?
A: inactive

Q: With `Nc1ccnc2c1ncn2[C@@H]1O[C@H](CO)[C@@H](O)[C@H]1O` as the compound, how does the Potency read?
A: 2.71 µM (active)

Q: Which Potency does the source give for `COc1cc2c(NC3CCN(C)CC3)nc(N3CCCN(C)CC3)nc2cc1OCCN(C)C` here?
A: 21.5 µM (active)

Q: `COC(=O)c1ccc2c(c1)nc(NC(=O)c1ccccc1)n2CCCc1ccccc1` was tested. Which Potency did it give?
A: inactive

Q: How did the Potency turn out when `Nc1nc(Cl)nc2c1ncn2[C@@H]1O[C@H](CO)C(O)[C@H]1O` (stereo not given in full) was run?
A: inactive

Q: For `OC[C@H]1O[C@@H](n2cnc3c(NC4CCCC4)ncnc32)[C@H](O)C1O` (stereo not given in full), which Potency is on record?
A: inactive

Q: How did the Potency turn out when `CCCN(C)CCCOc1cc2nc(N3CCCN(C)CC3)nc(NC3CCN(C)CC3)c2cc1OC` was run?
A: 27.1 µM (active)

Q: How did the Potency turn out when `COc1cc2nc(N3CCCCC3)nc(NC3CCN(C)CC3)c2cc1OC` was run?
A: 27.1 µM (active)

Q: Which Potency does the source give for `CC[C@H](C)n1cc(C)c2c(C(=O)NCc3c(C)cc(C)[nH]c3=O)cc(-c3ccc(N4CCNCC4)nc3)cc21` here?
A: 21.5 µM (active)

Q: With `COc1cc2c(NC3CCN(C4CCCCC4)CC3)nc(N3CCCCCC3)nc2cc1OCCOCCN(C)C` as the compound, how does the Potency read?
A: 24.1 µM (active)

Q: With `COc1cc2c(NC3CCN(C(C)C)CC3)nc(N3CCCN(C4CCCCC4)CC3)nc2cc1OCCCN1CCCC1` as the compound, how does the Potency read?
A: 24.1 µM (active)

Q: With `COc1cc2c(NC3CCN(C(C)C)CC3)nc(N3CCCN(C(C)C)CC3)nc2cc1OCCOCCN(C)C` as the compound, how does the Potency read?
A: 24.1 µM (active)

Q: How did the Potency turn out when `COc1cc2nc(NC3CCN(C)CC3)nc(NC3CCN(C)CC3)c2cc1OC` was run?
A: 27.1 µM (active)

Q: With `Nc1nc(Cl)nc2c1ncn2[C@@H]1O[C@H](COP(=O)(O)OP(=O)(O)OP(=O)(O)O)[C@@H](O)[C@H]1O` as the compound, how does the Potency read?
A: inactive

Q: How did the Potency turn out when `Nc1ncnc2c1ncn2[C@@H]1O[C@H](CSCC[C@H](N)C(=O)O)[C@@H](O)[C@H]1O` was run?
A: inactive

Q: Which Potency does the source give for `COc1cc2nc(N3CCN(C)CC3)nc(NC3CCCCC3)c2cc1OC` here?
A: 27.1 µM (active)

Q: Which Potency does the source give for `CSc1nc(N)c2ncn([C@H]3O[C@H](COP(=O)(O)OP(=O)(O)O)[C@@H](O)[C@@H]3O)c2n1` here?
A: inactive

Q: For `OC[C@H]1O[C@@H](n2cnc3c(NCc4ccccc4)ncnc32)[C@H](O)[C@@H]1O`, which Potency is on record?
A: inactive

Q: With `COc1cc2c(NC3CCN(C(C)C)CC3)nc(N3CCCN(CC4CCCCC4)CC3)nc2cc1OCCCN1CCCCC1` as the compound, how does the Potency read?
A: 24.1 µM (active)

Q: With `COc1cc2nc(N3CCOCC3)nc(NC3CC3)c2cc1OC` as the compound, how does the Potency read?
A: 27.1 µM (active)

Q: How did the Potency turn out when `OC[C@@H]1O[C@@H](n2cnc3c(N[C@H]4CCC[C@@H]4O)ncnc32)[C@H](O)[C@H]1O` was run?
A: inactive

Q: `CNc1nc(N2CCN(C)CC2)nc2cc(OC)c(OC)cc12` was tested. Which Potency did it give?
A: 24.1 µM (active)

Q: How did the Potency turn out when `COc1cc2nc(N3CCN(C)CC3)nc(NC3CCN(C)CC3)c2cc1OC` was run?
A: 24.1 µM (active)

Q: Which Potency does the source give for `COc1cc2nc(N3CC[C@@H](N(C)C)C3)nc(NC3CC3)c2cc1OC` here?
A: inactive

Q: Which Potency does the source give for `COc1cc2nc(NCCN(C)C)nc(NC3CC3)c2cc1OC` here?
A: 27.1 µM (active)

Q: With `O=S(=O)(O)c1ccc(Nc2ncnc3c2ncn3[C@@H]2O[C@H](CO)[C@@H](O)[C@H]2O)cc1` as the compound, how does the Potency read?
A: inactive

Q: For `CCN1CCN(c2nc(NC3CC3)c3cc(OC)c(OC)cc3n2)CC1`, which Potency is on record?
A: 24.1 µM (active)

Q: How did the Potency turn out when `CC(C)N(C[C@H]1O[C@@H](n2cnc3c(N)ncnc32)[C@H](O)[C@@H]1O)C1CC(CCc2nc3ccc(C(C)(C)C)cc3[nH]2)C1` (stereo not given in full) was run?
A: inactive
